Activity calls are given as the source filed them. The calls were made as follows: active = hit-call score of the fitted dose curve at least 0.9, where 1 is the maximum; inactive = score below 0.9.
Tests used:
Conditions in all cases: mRNA level, 48 h; actives raise or lower the signal
[1] = read-out: Pro-epidermal growth factor (Homo sapiens) (UniProt P01133); assay: LTEA_HepaRG_EGF: Life Technologies and Expression Analysis (LTEA) Assay for Epidermal growth factor (EGF) using HepaRG (AID 2283489)
Procedure, shortened: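 Concentration-response mRNA assay: HepaRG cells dosed 48 h (max 100 uM, 0.5% DMSO), EGF measured by qRT-PCR and normalized to ACTB/GAPDH/POLR2A.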

[2] = read-out: Early growth response protein 1 (EGR1) transcription factor, EGR1 (gene 1958); assay: LTEA_HepaRG_EGR1: Life Technologies and Expression Analysis (LTEA) Assay for Early growth response protein 1 (EGR1) transcription factor using HepaRG (AID 2283490)
Procedure, shortened: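 Differentiated HepaRG cells in serum-free induction medium exposed 48 hours, duplicate, to 8 half-log concentrations up to 100 uM in 0.5% DMSO. EGR1 mRNA measured by TaqMan qRT-PCR, normalized to ACTB, GAPDH, POLR2A; bidirectional fit versus DMSO.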

[3] = read-out: Ezrin (EZR), EZR (gene 7430); assay: LTEA_HepaRG_EZR: Life Technologies and Expression Analysis (LTEA) Assay for Ezrin (EZR) using HepaRG (AID 2283491)
Procedure, shortened: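 Read-out is EZR transcript level by qRT-PCR, normalized to three housekeeping genes and fitted bidirectionally against the DMSO control. Human HepaRG cells received test chemicals for 48 h at eight half-log concentrations up to 100 uM in 0.5% DMSO.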

[4] = read-out: Cytochrome P450 3A7 (Homo sapiens) (UniProt P24462); assay: LTEA_HepaRG_CYP3A7: Life Technologies and Expression Analysis (LTEA) Assay for CYP3A7 using HepaRG (AID 2283492)
Procedure, shortened: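 qRT-PCR of CYP3A7 in HepaRG lysates after 48 h treatment; concentration-response (8 points, max 100 uM) analysed bidirectionally relative to 0.5% DMSO controls.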

CYP3A5 (gene 1577) = assay: LTEA_HepaRG_CYP3A5: Life Technologies and Expression Analysis (LTEA) Assay for CYP3A5 using HepaRG (AID 2283493)
Procedure, shortened: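 Differentiated HepaRG cells in serum-free induction medium were dosed 48 h with test chemicals (8-point half-log series, top 100 uM, 0.5% DMSO, duplicate). CYP3A5 mRNA measured by qRT-PCR, normalized to ACTB, GAPDH, POLR2A; bidirectional fit versus DMSO.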

[5] = read-out: Fatty Acid-Binding Protein 1 (FABP1), FABP1 (gene 2168); assay: LTEA_HepaRG_FABP1: Life Technologies and Expression Analysis (LTEA) Assay for Fatty Acid-Binding Protein 1 (FABP1) using HepaRG (AID 2283494)
Procedure, shortened: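 Differentiated human HepaRG cells exposed 48 h in serum-free induction medium to eight half-log concentrations up to 100 uM (0.5% DMSO), duplicate. FABP1 mRNA by qRT-PCR, normalised to ACTB, GAPDH, POLR2A; bidirectional fitting against DMSO.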

[6] = read-out: Cytochrome P450 4A22 (Homo sapiens) (UniProt Q5TCH4); assay: LTEA_HepaRG_CYP4A22: Life Technologies and Expression Analysis (LTEA) Assay for Cytochrome P450 4A22 (CYP4A22) using HepaRG (AID 2283495)
Procedure, shortened: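 Concentration-response (8 points, max 100 uM, 0.5% DMSO) in human HepaRG liver cells after 48 h exposure. CYP4A22 mRNA by TaqMan qRT-PCR with housekeeping-gene normalization.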

[7] = read-out: Cytochrome P450 7A1 (Homo sapiens) (UniProt P22680); assay: LTEA_HepaRG_CYP7A1: Life Technologies and Expression Analysis (LTEA) Assay for Cytochrome P450 7A1 (CYP7A1) using HepaRG (AID 2283496)
Procedure, shortened: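 Gene expression endpoint in human HepaRG liver cells treated for 48 h with test chemicals (up to 100 uM, 0.5% DMSO). Values come from bidirectional concentration-response fitting versus DMSO.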

[8] = read-out: Glutathione S-Transferase (GSTA2), GSTA2 (gene 2939); assay: LTEA_HepaRG_GSTA2: Life Technologies and Expression Analysis (LTEA) Assay for Glutathione S-Transferase (GSTA2) using HepaRG (AID 2283497)
Procedure, shortened: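 Differentiated human HepaRG cells were exposed in duplicate for 48 h in serum-free induction medium, 8 points from 100 uM top in half-log steps, 0.5% DMSO. GSTA2 mRNA was measured by TaqMan qRT-PCR, normalized to ACTB, GAPDH and POLR2A; bidirectional fit versus DMSO.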

[9] = read-out: Glutamate-cysteine ligase catalytic (GCLC), GCLC (gene 2729); assay: LTEA_HepaRG_GCLC: Life Technologies and Expression Analysis (LTEA) Assay for Glutamate-cysteine ligase catalytic (GCLC) using HepaRG (AID 2283498)
Procedure, shortened: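 Differentiated HepaRG cells exposed 48 h in serum-free induction medium, eight-point half-log series topping at 100 uM in 0.5% DMSO, duplicates. GCLC mRNA by qRT-PCR normalized to ACTB, GAPDH and POLR2A, fitted bidirectionally versus DMSO.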

Cytochrome P450 3A7 (Homo sapiens), sequence (P24462 whole entry, looked up): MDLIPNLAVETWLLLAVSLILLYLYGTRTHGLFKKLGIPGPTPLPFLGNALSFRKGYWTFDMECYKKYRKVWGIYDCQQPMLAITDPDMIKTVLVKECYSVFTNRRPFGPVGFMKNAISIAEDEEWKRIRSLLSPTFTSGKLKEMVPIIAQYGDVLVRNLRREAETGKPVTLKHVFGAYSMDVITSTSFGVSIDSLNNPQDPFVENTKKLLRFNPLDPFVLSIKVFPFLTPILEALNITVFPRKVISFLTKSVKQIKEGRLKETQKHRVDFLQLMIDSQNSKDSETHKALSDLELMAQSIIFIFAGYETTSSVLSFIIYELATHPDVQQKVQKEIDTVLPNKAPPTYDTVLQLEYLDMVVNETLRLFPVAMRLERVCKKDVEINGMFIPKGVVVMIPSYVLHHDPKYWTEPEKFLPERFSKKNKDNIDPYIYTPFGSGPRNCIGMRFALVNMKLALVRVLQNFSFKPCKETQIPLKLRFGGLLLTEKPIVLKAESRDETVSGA

CN[C@H]1CC[C@@H](c2ccc(Cl)c(Cl)c2)c2ccc(S(N)(=O)=O)cc21
outcome [1]: inactive
AC50 [2]: 83 µM (active)
outcome [3]: inactive
outcome [4]: inactive
outcome (CYP3A5 (gene 1577)): inactive
AC50 [5]: 50 µM (active)
AC50 [6]: 15.8 µM (active)
AC50 [7]: 12.2 µM (active)
outcome [8]: inactive
outcome [9]: inactive

NCCO
outcome [1]: inactive
outcome [2]: inactive
outcome [3]: inactive
outcome [4]: inactive
outcome (CYP3A5 (gene 1577)): inactive
outcome [5]: inactive
outcome [6]: inactive
outcome [7]: inactive
outcome [8]: inactive
outcome [9]: inactive

Cc1ccc(N(C)C)cc1
outcome [1]: inactive
outcome [2]: inactive
outcome [3]: inactive
outcome [4]: inactive
outcome (CYP3A5 (gene 1577)): inactive
outcome [5]: inactive
outcome [6]: inactive
outcome [7]: inactive
outcome [8]: inactive
outcome [9]: inactive

CC(=O)C(C)=CC1C(C)=CCCC1(C)C (stereo not given)
outcome [1]: inactive
outcome [2]: inactive
outcome [3]: inactive
outcome [4]: inactive
outcome (CYP3A5 (gene 1577)): inactive
outcome [5]: inactive
outcome [6]: inactive
outcome [7]: inactive
outcome [8]: inactive
outcome [9]: inactive

CCCc1cc(=O)[nH]c(=S)[nH]1
outcome [1]: inactive
outcome [2]: inactive
outcome [3]: inactive
outcome [4]: inactive
outcome (CYP3A5 (gene 1577)): inactive
outcome [5]: inactive
outcome [6]: inactive
outcome [7]: inactive
outcome [8]: inactive
outcome [9]: inactive

CC=Cc1ccc(O)c(OC)c1
outcome [1]: inactive
outcome [2]: inactive
outcome [3]: inactive
outcome [4]: inactive
outcome (CYP3A5 (gene 1577)): inactive
outcome [5]: inactive
outcome [6]: inactive
outcome [7]: inactive
outcome [8]: inactive
outcome [9]: inactive

CCCCOC(=O)CCCCCCCCC(=O)OCCCC
outcome [1]: inactive
outcome [2]: inactive
outcome [3]: inactive
outcome [4]: inactive
outcome (CYP3A5 (gene 1577)): inactive
outcome [5]: inactive
outcome [6]: inactive
outcome [7]: inactive
outcome [8]: inactive
outcome [9]: inactive

O=C(O)Cc1ccccc1Nc1c(Cl)cccc1Cl
outcome [1]: inactive
outcome [2]: inactive
outcome [3]: inactive
outcome [4]: inactive
outcome (CYP3A5 (gene 1577)): inactive
outcome [5]: inactive
AC50 [6]: 9.92 µM (active)
AC50 [7]: 1.24 µM (active)
outcome [8]: inactive
outcome [9]: inactive

Cc1nc(-c2ccc3c(c2)CCN(CCC2CCC(NC(=O)/C=C/c4ccc(F)cc4)CC2)CC3)no1 (stereo not given)
outcome [1]: inactive
outcome [2]: inactive
outcome [3]: inactive
outcome [4]: inactive
outcome (CYP3A5 (gene 1577)): inactive
outcome [5]: inactive
outcome [6]: inactive
outcome [7]: inactive
outcome [8]: inactive
outcome [9]: inactive

CC(=O)OCCOCCOCCOC(C)=O
outcome [1]: inactive
outcome [2]: inactive
outcome [3]: inactive
outcome [4]: inactive
outcome (CYP3A5 (gene 1577)): inactive
outcome [5]: inactive
outcome [6]: inactive
outcome [7]: inactive
outcome [8]: inactive
outcome [9]: inactive

CCOc1ccc2c(c1)C(C)=CC(C)(C)N2
outcome [1]: inactive
outcome [2]: inactive
outcome [3]: inactive
AC50 [4]: 1.12 µM (active)
outcome (CYP3A5 (gene 1577)): inactive
AC50 [5]: 50 µM (active)
outcome [6]: inactive
AC50 [7]: 33.3 µM (active)
outcome [8]: inactive
outcome [9]: inactive

COC(=O)c1ccc(O)cc1
outcome [1]: inactive
outcome [2]: inactive
outcome [3]: inactive
outcome [4]: inactive
outcome (CYP3A5 (gene 1577)): inactive
outcome [5]: inactive
outcome [6]: inactive
outcome [7]: inactive
outcome [8]: inactive
outcome [9]: inactive

Nc1nc(N)c2nc(CNc3ccc(C(=O)N[C@@H](CCC(=O)O)C(=O)O)cc3)cnc2n1
outcome [1]: inactive
AC50 [2]: 0.102 µM (active)
outcome [3]: inactive
outcome [4]: inactive
AC50 (CYP3A5 (gene 1577)): 0.0852 µM (active)
outcome [5]: inactive
outcome [6]: inactive
AC50 [7]: 0.162 µM (active)
AC50 [8]: 0.12 µM (active)
outcome [9]: inactive

CCCCN(CCCC)CCCC
outcome [1]: inactive
outcome [2]: inactive
outcome [3]: inactive
outcome [4]: inactive
outcome (CYP3A5 (gene 1577)): inactive
outcome [5]: inactive
outcome [6]: inactive
outcome [7]: inactive
outcome [8]: inactive
outcome [9]: inactive

CC1(C)CC(N=C=O)CC(C)(CN=C=O)C1 (stereo not given)
outcome [1]: inactive
outcome [2]: inactive
outcome [3]: inactive
outcome [4]: inactive
outcome (CYP3A5 (gene 1577)): inactive
AC50 [5]: 26.2 µM (active)
outcome [6]: inactive
outcome [7]: inactive
outcome [8]: inactive
outcome [9]: inactive

Oc1ccc2ccccc2c1N=Nc1ccccc1
outcome [1]: inactive
AC50 [2]: 3.53 µM (active)
outcome [3]: inactive
AC50 [4]: 2.19 µM (active)
AC50 (CYP3A5 (gene 1577)): 8.1 µM (active)
AC50 [5]: 16.2 µM (active)
outcome [6]: inactive
AC50 [7]: 16.3 µM (active)
AC50 [8]: 3.38 µM (active)
AC50 [9]: 5.52 µM (active)

O=C(N[C@@H](Cc1ccccc1)[C@@H](O)C(=O)N1C[C@@H](O)[C@@H](O)C1)c1cc2cc(Cl)ccc2[nH]1
outcome [1]: inactive
outcome [2]: inactive
AC50 [3]: 9.92 µM (active)
AC50 [4]: 12.6 µM (active)
outcome (CYP3A5 (gene 1577)): inactive
outcome [5]: inactive
AC50 [6]: 14.3 µM (active)
outcome [7]: inactive
AC50 [8]: 81.7 µM (active)
outcome [9]: inactive

CCCCCCCCCCO
outcome [1]: inactive
outcome [2]: inactive
outcome [3]: inactive
outcome [4]: inactive
outcome (CYP3A5 (gene 1577)): inactive
outcome [5]: inactive
outcome [6]: inactive
outcome [7]: inactive
outcome [8]: inactive
outcome [9]: inactive

Cc1cccc(C)c1O
outcome [1]: inactive
outcome [2]: inactive
outcome [3]: inactive
outcome [4]: inactive
outcome (CYP3A5 (gene 1577)): inactive
outcome [5]: inactive
outcome [6]: inactive
outcome [7]: inactive
outcome [8]: inactive
outcome [9]: inactive

CCc1c(C(=O)NN2CCCCC2)nn(-c2ccc(Cl)cc2Cl)c1-c1ccc(Br)cc1
outcome [1]: inactive
AC50 [2]: 12.2 µM (active)
outcome [3]: inactive
AC50 [4]: 23.1 µM (active)
AC50 (CYP3A5 (gene 1577)): 50 µM (active)
AC50 [5]: 36.2 µM (active)
AC50 [6]: 15.8 µM (active)
AC50 [7]: 37.6 µM (active)
AC50 [8]: 31.7 µM (active)
AC50 [9]: 50 µM (active)

Cc1cc(NC(=O)C(=O)O)cc(C)c1Oc1ccc(O)c2c1CCC2
outcome [1]: inactive
outcome [2]: inactive
outcome [3]: inactive
AC50 [4]: 0.0522 µM (active)
AC50 (CYP3A5 (gene 1577)): 0.0973 µM (active)
AC50 [5]: 0.0279 µM (active)
AC50 [6]: 0.0307 µM (active)
AC50 [7]: 0.229 µM (active)
AC50 [8]: 75.6 µM (active)
outcome [9]: inactive

CCCCCCCCCCC
outcome [1]: inactive
outcome [2]: inactive
outcome [3]: inactive
outcome [4]: inactive
outcome (CYP3A5 (gene 1577)): inactive
outcome [5]: inactive
outcome [6]: inactive
outcome [7]: inactive
outcome [8]: inactive
outcome [9]: inactive
